High-throughput results: PubChem, several laboratories
Sampled rows, rich in hits. Any-hit rate of the full collection: about 3.5%.
BoNT F protease: BoNT/F light chain protease inhibitors, primary screen, biochemical, flow cytometry, MLPCN library; Botulinum neurotoxin type F light chain protease (Clostridium botulinum); Multiplex microsphere protease cleavage assay; inhibition, % at 10 µM; 0.22% of 360,000 active; in the data active = inhibition above about 35%, passing the limit was not always enough; inconclusive = no clear call, values can overlap the other calls; note: plate controls were buffer without enzyme for full effect and enzyme alone for no effect
BoNT-A LC inh2: BoNT/A light chain protease inhibitors, primary screen, biochemical, flow cytometry, MLPCN library. multiplex microsphere protease substrate cleavage. inhibition, % at 10 µM. 0.17% of 360,000 active. Botulinum neurotoxin type A light chain protease (Clostridium botulinum A str. ATCC 3502); note: plate controls were buffer without enzyme for full effect and enzyme alone for no effect
3CLpro inhibitor: SARS-CoV 3CLpro protease inhibitors, primary screen, biochemical, quenched FRET; 0.14% of 290,000 active; AID 1706, 2009; Replicase polyprotein 1ab (Severe acute respiratory syndrome coronavirus), P0C6X7; inhibition, % at 6 µM; recombinant SARS-CoV 3CLpro, quenched FRET peptide cleavage; in the data active = inhibition above about 12%
Bead autofluor: compound fluorescence in toxin protease inhibitor counterscreen; AID 624483; 3.1% of 360,000 active; fluorescence intensity (test concentration not listed); compound autofluorescence counterscreen, microsphere flow cytometry; hits give high values; in the data active = fluorescence intensity above about 16000; inconclusive = no clear call, values can overlap the other calls
Anthrax LF prot: Bacillus anthracis LF protease inhibitors, primary screen, biochemical, multiplex microsphere, MLPCN library. Lethal factor (Bacillus anthracis), P15917. 0.12% of 360,000 active. inhibition, % at 10 µM. AID 588501, 2011. multiplex microsphere protease cleavage assay; note: plate controls were buffer without enzyme for full effect and enzyme alone for no effect
Active calls of the source: *; ? = inconclusive; . = no result shown. Cut-off read from the data, not from the text of the source, unless noted: active = inhibition above about 30%; inconclusive = no clear call, values can overlap the other calls; inactive = below that.

SMILES | BoNT F protease | BoNT-A LC inh2 | 3CLpro inhibitor | Bead autofluor | Anthrax LF prot
Cc1cccc(NC(=O)c2cccc(N3C(=O)C4C5CCC(C5)C4C3=O)c2)c1C (centres undefined) | 8 | ? | -2 | 18603* | -9
CCn1c(NCc2ccco2)nc2ccccc21 | -4 | 0 | -2 | 4593 | -1
CCOC(=O)CNC(=O)C1(c2ccccc2)CCCC1 | -4 | -1 | 2 | 16511* | 1
Cc1cc(=O)oc(C)c1C(=O)NCCc1ccccc1 | -5 | 0 | -4 | 2400 | 3
CCCCC(=O)Nc1ccc(C(=O)Nc2cccnc2)cc1 | -5 | -2 | -1 | 16977* | 2
COC(=O)c1c(NC(=O)COC(=O)Cn2cnc3ccccc32)sc2c1CCCC2 | -7 | 0 | 0 | 2144 | -4
O=C(Nc1cccc(Cl)c1)c1cnn2cccnc12 | 2 | ? | 5 | 23465* | -3
O=C(COc1ccc2ccccc2c1Br)Nc1ncn[nH]1 | 4 | 4 | -3 | 21352* | -6
COc1ccccc1CN1C(=O)CN(C2CCCC2)C(=O)C1c1ccc(F)cc1 (centres undefined) | -1 | ? | -1 | 16593* | -9
CCCCC(=O)Nc1ccc(C(=O)Nc2nnc(COC)s2)cc1 | 3 | 3 | 5 | 21834* | -9
COc1ccc(CCNC(=O)CN2C(=O)c3cccc4cccc(c34)C2=O)cc1OC | 4 | 1 | 4 | 2258 | -1
CCSc1ccccc1C(=O)Nc1cccnc1 | -2 | ? | 1 | 23629* | -1
CCCn1c(SCC(=O)c2cc(OC)ccc2OC)nc2c1c(=O)n(C)c(=O)n2C | -2 | -2 | 1 | 21330* | -1
CCOC(=O)C1CCN(Cc2c(F)cccc2Cl)CC1 | -6 | -5 | -3 | 25112* | 0
CCN(c1ccccc1)S(=O)(=O)c1ccc(N)c(OC)c1 | 6 | 0 | 1 | 3750 | 1
CCOC(=O)c1nn(-c2ccccc2)c(C#N)c1N | -1 | 0 | 1 | 2015 | -1
CCOc1cccc(C(=O)Nc2ccc(S(=O)(=O)Nc3cc(C)on3)cc2)c1 | 4 | 0 | 5 | 5872 | -1
CCOC(=O)c1[nH]c(COC(=O)c2ccccc2NC(=O)c2ccco2)c(C(=O)OCC)c1C | -16 | -1 | 6 | 9061 | 0
Cc1ccc2nc(N3CCN(C)CC3)c(C#N)cc2c1 | 2 | 0 | 0 | 9382 | -2
Cn1c(=O)c2c(nc(NCc3ccc4c(c3)OCO4)n2Cc2ccc(F)cc2)n(C)c1=O | 12 | 8 | 3 | 18743* | -6
Cc1cc(OC(=O)c2c(Cl)cc(Cl)cc2Cl)nc(C)n1 | 0 | -1 | -3 | 16417* | -5
COC(=O)CCC(=O)NNC(=O)c1ccc([N+](=O)[O-])cc1 | -1 | 0 | -1 | 4412 | 0
COc1cccc(-c2cc(C(=O)Nc3ccc(OC)c(OC)c3)no2)c1 | 1 | 1 | -2 | 19835* | -1
CN1CCN(c2ccc(NC(=S)NC(=O)c3cccc4c(Cl)cccc34)cc2)CC1 | -5 | -1 | 4 | 5621 | -4
COc1ccc(CCNC(=O)CC2Nc3ccccc3NC2=O)cc1OC (centres undefined) | -6 | -4 | -1 | 24834* | -3
SMILES | BoNT F protease | BoNT-A LC inh2 | 3CLpro inhibitor | Bead autofluor | Anthrax LF prot
NC(=O)CSc1nnnn1-c1ccc(OC(F)(F)F)cc1 | -6 | ? | 3 | 23160* | -2
Cc1ccc(-n2c(Cc3cccn3C)nnc2SCC(=O)NCc2ccco2)cc1 | -8 | 0 | 2 | 11487 | -2
Oc1cccnc1CN1CCOCC1 | -1 | 0 | . | 3887 | -4
CCOC(=O)c1sc(=S)n(-c2ccc(Cl)cc2)c1SC | -1 | 0 | -1 | 21737* | -2
Cc1ccc(C(=O)OCn2ncc(Cl)c(Cl)c2=O)cc1 | -5 | -2 | 3 | 17159* | -2
CCCCn1c(SCC(=O)Nc2ccc(NC(C)=O)cc2)nc2ccccc2c1=O | 13 | 2 | 6 | 3719 | 10
CC(=O)NCc1nc2ccccc2n1C(C)C | 0 | 0 | 1 | 5948 | 3
O=C(CC1CCCC1)N1CCN(S(=O)(=O)c2ccc(F)cc2)CC1 | 0 | 0 | . | 3402 | 2
Cc1ccc(/C=C2\SC(=S)N(Cc3ccccc3)C2=O)o1 | 11 | 48* | 4 | 4741 | 36*
Cc1ccc(C2CC(=O)C(C=NCCN3CCN(C(=O)Cc4ccccc4)CC3)=C(O)C2)cc1 (centres undefined) | -10 | 0 | -6 | 8903 | -10
CCC(=O)Nc1nc(-c2ccccc2)ns1 | 2 | 2 | -2 | 21302* | -2
CC(=O)c1ccc(NC(=O)CCS(=O)(=O)c2ccc3c(c2)n(C)c(=O)c(=O)n3C)cc1 | -5 | -1 | 7 | 6377 | -4
CCC(C)(C(=O)NC1CCCC1)N(Cc1ccco1)C(=O)Cc1cccs1 (centres undefined) | -13 | 0 | 2 | 4440 | 2
CCOC(=O)c1c(N)sc(C(=O)N(C)C)c1CN1CCOCC1 | 1 | 0 | 6 | 20070* | 0
CCC1(c2ccccc2)NC(=O)N(CC(=O)N2CCN(S(=O)(=O)c3ccccc3)CC2)C1=O (centres undefined) | -8 | -1 | 2 | 2627 | -6
O=C(Nc1ccc(Cl)cc1)c1ccc(-n2cncn2)c([N+](=O)[O-])c1 | -9 | -5 | 2 | 24392* | -2
CCC(C)(C)n1nnnc1C(c1cc2cc(C)cc(C)c2[nH]c1=O)N1CCCC1 (centres undefined) | 2 | 10 | -4 | 10428 | 7
COc1ccc(C(C(=O)NCC2CCCO2)N(C(=O)CNC(=O)c2ccco2)c2ccccc2)cc1OC (centres undefined) | -16 | 5 | -7 | 3686 | -9
O=C1CC(N2CCN(C/C=C/c3ccccc3)CC2)C(=O)N1Cc1ccc(N2CCCC2=O)cc1 (centres undefined) | -2 | 0 | -2 | 19939* | -7
Cc1nn2c(N)c(C#N)cnc2c1-c1ccc(Cl)cc1 | 4 | -1 | 2 | 2494 | 3
O=C(NCCc1ccccc1)c1ccccc1NC(=O)C1CCCCC1C(=O)O (centres undefined) | . | . | -3 | . | .
COc1cc(Cl)c(C)cc1NC(=O)CCCn1c(=O)oc2ccccc21 | 6 | 1 | -8 | 1982 | 0
COc1ccc(C2CC(=O)N3CN(Cc4ccco4)CSC3=C2C#N)cc1 (centres undefined) | 2 | ? | 1 | 20177* | 1
CC(C)(C)c1nnc(NC(=O)C2CCN(c3ncccn3)CC2)s1 | -3 | -3 | -4 | 21096* | 1
CN(C)S(=O)(=O)NCCNC(=O)c1cc(OCC(F)(F)F)ccc1OCC(F)(F)F | 0 | 0 | -7 | 2622 | 1
CSc1ccc(Cl)c(C(=O)NCCOc2cc(C(C)C)ccc2C)c1 | -6 | 0 | 3 | 11025 | -2
Cc1cc(OCC(=O)O)c2c3c(c(=O)oc2c1)CCCC3 | -9 | 0 | -1 | 3526 | -3
CCCn1c2c(c(O)c(C(=O)Nc3ncccc3C)c1=O)CCCC2 | 2 | 0 | 3 | 22788* | -2
COc1cc2c(cc1OC)C(c1cc3cc(OC)c(OC)cc3[nH]c1=O)N(C(=O)C1CC1)CC2 (centres undefined) | 0 | 1 | 1 | 20442* | -3
CCn1c(CSc2nc3ccccc3s2)nnc1SCC(=O)NCC(=O)OC | -1 | 0 | 3 | 20468* | -3
